Laboratory results taken from paper PMC10163288.
These entries were drawn from the full list. How many sequences the whole screen found active is unknown.

B1: il2ra_site2_2erj_sap_27_mot_HHH_b1_06697_000000025_0001_41_54_H_._HHH_b2_06097_0001_0000200013_0000001_0_0001 (protein)
chain: SSSSDKLRELYKLAVELMRLVAEGDEERFEEVAEEVRKLVEELDSRTAREILEALERKIKSSSSS
B2: il2ra_site2_3nfp_sap_22_mot_ems_3hM_1278_af2_000000151_0001_43_60_H_._HHH_b2_04893_0001_0000100005_0000001_0_0001 (protein)
chain: SSSSSEELEELIEQARELLEEGDKYEAAQVVLRASRLALELNDPEAARRILELFEEIQRTSSSSS
B3: il2ra_site2_3nfp_sap_18_mot_7f6a3539c8daa08639e4cdbcc6f77908_0001_af2_000000032_0001_16_31_H_._HHH_b1_04314_af2_0001_0000300027_0000001_0_0001 (protein)
chain: SSSSDKSEEYLRIALELLEEAIKAGDEEAARSHLEVAKAAAESHNDEEVEERLEELEELLSSSSS
B4: il2ra_site2_2erj_sap_12_mot_HHH_b1_05666_000000037_0001_42_55_H_._HHH_b2_06677_0001_0000400020_0000001_0_0001 (protein)
chain: SSSSDERLHELYKLANELLRLEFEGDEERIEELLQRVRELAEELKSDAARELVERVEKKLSSSSS
B5: il2ra_site1_1z92_normal_mot_HHH_b2_05027_000000150_0001_42_56_H_._HHH_b2_03014_0001_0000400026_0000001_0 (protein)
chain: SSSSSSSEEWLEELVELVIKRSDDPEEQEELRRLLEELREEGDPELWLELAQLLIEIASSSSSSS
B6: il2ra_site1_3nfp_sap_17_mot_HHH_b1_06312_000000077_0001_1_18_H_._HHH_b1_02603_af2_0001_0000500014_0000001_0_0001_af2pred_0001_af2pred_1 (protein)
chain: SSSSDVEEFLEEIKEELREALEKGDARLAARIFKEASKKLREKGNPELAEELYEFLRKLISSSSS
B7: il2ra_site2_2erj_sap_25_mot_HHH_b1_02841_000000060_0001_43_57_H_._HHH_b1_02445_af2_0001_0000300014_0000001_0_0001 (protein)
chain: SSSSDTEERVEEVLEEARKAYEEGDLHEVYRLAVEAMRIASENNDQEALELVLRFIEELSSSSSS
B8: il2ra_site1_2b5i_sap_8_mot_HHH_b1_04517_000000040_0001_39_52_H_._HHH_b2_05314_0001_0000400027_0000001_0_0001_af2pred_dldesign_0_af2pred (protein)
chain: SSSDPKALAETAAAIVEELEEKYNLNLEQSAVLERLAVELVWKGVSPEEIRRRLEALAKELSSSS
B9: il2ra_site1_1z92_normal_mot_01209686ea234b34325f918445e6eade_0001_af2_000000154_0001_18_33_H_._HHH_b1_01021_0001_0000100004_0000001_0_af2pred_0001_1_af2pred_swa … (protein)
chain: SSSSSDELEEFIEELVKELGLDEEAKETLERLLEKLQEQGVSERAIRRALERMARRMRGSSSSSS
B10: il2ra_site2_3nfp_sap_11_mot_HHH_b1_00882_af2_000000293_0001_1_18_H_._HHH_b1_01194_af2_0001_0000300012_0000001_0_0001 (protein)
chain: SSSSSSSLYELLQEAVEAAKNGNPEEAKEILEQALEEAREAGDEEAEHFIEWFIKAVRSSSSSSS
B11: il2ra_site2_2erj_normal_mot_HHH_b1_04373_af2_000000118_0001_18_33_H_._HHH_b2_00961_af2_0001_0000900028_0000001_1 (protein)
chain: SSSSSDEEEVERRVRELLEEAEKVDLEEAYKLAVEALHLAAENRDPELLRLILEWVEKHSSSSSS
B12: il2ra_site2_3nfp_sap_15_mot_HHH_b1_02990_000000128_0001_41_58_H_._HHH_b1_03794_0001_0000400021_0000001_0_0001 (protein)
chain: SEAEEIIKLIAELLGTPPERVRERVEDAAEIVNRPPEEAAAYLLAQVALELGDPELEKEAKRLSR
B13: il2ra_site2_2erj_sap_28_mot_HHH_b1_08185_000000106_0001_41_55_H_._HHH_b2_03845_af2_0001_0001200037_0000001_0_0001 (protein)
chain: SSSSDEEEERLEELVERAERLLKEGNPEEAWEVLREAATLAWELGDEEIWSRLSKLTAEVASSSS
B14: il2ra_site1_1z92_normal_mot_54e474eed2d0515e81978198f0f96ec2_0001_000000202_0001_15_30_H_._8eb524b276bbb897fd8f0cca34c37a2d_0001_af2_0001_0000300018_0000001_0_a … (protein)
chain: DVEEEIEEALKELGVPPEEIKVVKRDFRLAREAGIPPEQVLRALINAARASGDEELTEALELVLK
B15: il2ra_site1_3nfp_normal_mot_e80b558ee5422d85aa46efdc370d0602_0001_af2_000000114_0001_54_65_H_._HEEHE_2247_0002_0000400019_0000001_0_af2pred_0001_af2pred (protein)
chain: DRQEILQEDAELISKVAGVTSVHVEVENGHVTVTVEADNRRARALLRILREAAKIAGLEVEITIE
B16: il2ra_site2_2erj_normal_mot_HHH_b1_02757_000000121_0001_41_57_H_._HHH_b1_02256_0001_0000700046_0000001_0_af2pred_0001_af2pred (protein)
chain: SSSSSSSVEEEVKELLEQAKHIPDIREALKVLEEADRLALENDNEELLELITRVLRELSSSSSSS
B17: il2ra_site2_2erj_normal_mot_HHH_b2_04744_000000294_0001_42_58_H_._HHH_b1_07967_af2_0001_0000500022_0000001_0 (protein)
chain: SSSSDEEERLEELLKELEELSRKRDFHRFAEVFSEILELVEENNDEEAALIAFRIMREHFGSSSS
B18: il2ra_site1_2b5i_normal_mot_f5ff40796168375b462bec8614a1db4a_0001_1_000000138_0001_53_65_H_._HHH_b2_01775_0001_0000500027_0000001_0_af2pred_dldesign_0_af2pred (protein)
chain: SSSSSSEKRELIQALIDEAKKEEDKRLAKRLLLLALRLARKHNDEELIAEIEALLKELESSSSSS
B19: il2ra_site2_2erj_sap_16_mot_HHH_b2_07792_af2_000000252_0001_18_34_H_._HHH_b1_07975_af2_0001_0000200006_0000001_0_0001 (protein)
chain: SSSSSDTEEEVEELLEQAKRITDLREVYRLAVEALHLAARVQDPELQRLVAEVVEELSRSSSSSS
B20: il2ra_site2_2erj_sap_19_mot_HHH_b2_01275_af2_000000073_0001_23_39_H_._HHH_b1_01063_af2_0001_0000200019_0000001_0_0001 (protein)
chain: SSSSDKLRELYELAVEVLRAVARGDEEEAERLLEEAKELAEELDSPNAREALENNKRLLKSSSSS
B21: il2ra_site2_2erj_sap_14_mot_HHH_b2_01204_af2_000000056_0001_19_34_H_._HHH_b2_03878_0001_0000200011_0000001_0_0001 (protein)
chain: SSSSDWLHELYELASEITRLLAEGDPEEARRLLEELEELAEENDSPNAEEIVERLEKKIESSSSS
B22: il2ra_site1_2b5i_sap_14_mot_HHH_b2_01684_af2_000000128_0001_1_17_H_._HHH_b1_05605_0001_0000200010_0000001_0_0001_af2pred_dldesign_0_af2pred (protein)
chain: SSSSSSSSDRRALLEEANKAFQAGDVEALEALLERAEAAGWEKVARTIRKAIEALLESSSSSSSS
B23: il2ra_site1_2b5i_sap_9_mot_HHH_b2_02740_000000236_0001_1_21_H_._HHH_b1_02398_0001_0000300016_0000001_0_0001 (protein)
chain: SSSSDDELFHEIDELFREASRLFLNGNPEEAEKVLEKAIRLAEEGGDESTAEDLRRFLELLSSSS
B24: il2ra_site2_3nfp_sap_25_mot_HHH_b2_06150_000000217_0001_39_53_H_._HHH_b2_05014_af2_0001_0000300011_0000001_0_0001 (protein)
chain: DEVSEVIWRLREEGDPELAFLLFAVRADVLYKHDPELEEELEKLIELAERDPEKAKELAEELLRR

biological target: il2ra, P01589; assay: yeast display titration
Sequence (P01589 whole entry): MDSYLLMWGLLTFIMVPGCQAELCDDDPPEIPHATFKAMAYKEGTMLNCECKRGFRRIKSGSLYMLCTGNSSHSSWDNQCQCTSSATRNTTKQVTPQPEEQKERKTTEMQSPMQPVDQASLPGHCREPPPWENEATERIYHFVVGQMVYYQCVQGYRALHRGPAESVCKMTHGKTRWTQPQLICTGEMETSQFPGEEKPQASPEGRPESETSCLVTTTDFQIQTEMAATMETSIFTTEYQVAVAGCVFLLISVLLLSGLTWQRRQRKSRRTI

Apparent Kd, inactive:
B1 no binding seen
B2 no binding seen
B3 no binding seen
B4 no binding seen
B5 no binding seen
B6 no binding seen
B7 no binding seen
B8 no binding seen
B9 no binding seen
B10 no binding seen
B11 no binding seen
B12 no binding seen
B13 no binding seen
B14 no binding seen
B15 no binding seen
B16 no binding seen
B17 no binding seen
B18 no binding seen
B19 no binding seen
B20 no binding seen
B21 no binding seen
B22 no binding seen
B23 no binding seen
B24 no binding seen
